# VLA-4 antagonist: inhibitors of LDV-FITC ligand binding to Mn2+-activated human VLA-4 integrin; 0.2% of 24,000 active; Jurkat cells, LDV-FITC binding with Mn2+, flow cytometry; 100% = Mn2+-driven binding gain fully reversed; inhibition, % at 10 µM (by protocol); P13612;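 active means inhibition above 50%; inconclusive means compound itself fluorescent, judged against control cell fluorescence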;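 further: 0% = Mn2+ stimulated cells lacking compound and 100% = ligand binding without Mn2+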
# Target sequence (P13612 whole entry, looked up): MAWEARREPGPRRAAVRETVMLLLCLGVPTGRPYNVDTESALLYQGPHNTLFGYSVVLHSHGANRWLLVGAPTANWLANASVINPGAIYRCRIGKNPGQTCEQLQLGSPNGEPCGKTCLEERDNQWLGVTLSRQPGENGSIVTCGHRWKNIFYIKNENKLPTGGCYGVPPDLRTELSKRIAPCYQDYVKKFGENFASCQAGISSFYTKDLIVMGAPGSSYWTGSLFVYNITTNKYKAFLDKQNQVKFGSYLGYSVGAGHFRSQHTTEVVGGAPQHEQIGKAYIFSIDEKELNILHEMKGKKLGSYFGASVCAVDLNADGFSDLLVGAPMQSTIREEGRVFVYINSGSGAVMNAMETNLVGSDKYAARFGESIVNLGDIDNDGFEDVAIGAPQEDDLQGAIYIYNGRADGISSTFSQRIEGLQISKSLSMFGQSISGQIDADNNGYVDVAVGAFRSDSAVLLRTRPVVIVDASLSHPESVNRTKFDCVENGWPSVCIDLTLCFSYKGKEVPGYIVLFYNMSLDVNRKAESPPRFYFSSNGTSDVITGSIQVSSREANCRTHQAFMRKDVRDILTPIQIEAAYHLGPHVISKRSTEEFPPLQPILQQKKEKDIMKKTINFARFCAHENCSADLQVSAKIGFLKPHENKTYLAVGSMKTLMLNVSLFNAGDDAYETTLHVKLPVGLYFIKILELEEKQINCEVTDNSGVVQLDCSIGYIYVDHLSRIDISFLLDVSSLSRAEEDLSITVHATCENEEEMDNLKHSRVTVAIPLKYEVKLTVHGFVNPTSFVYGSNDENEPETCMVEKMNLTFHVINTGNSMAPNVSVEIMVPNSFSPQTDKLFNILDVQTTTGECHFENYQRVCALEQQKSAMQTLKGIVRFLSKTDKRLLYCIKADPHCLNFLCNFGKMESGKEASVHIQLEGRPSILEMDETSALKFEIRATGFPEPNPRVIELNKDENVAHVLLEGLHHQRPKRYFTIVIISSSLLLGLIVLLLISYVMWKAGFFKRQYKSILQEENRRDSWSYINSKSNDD
# Autofluor Jurkat: compound fluoresces in Jurkat cells, VLA-4 screen interference; compound autofluorescence, flow cytometry; stronger effect = higher value; 1 = vehicle-only cell background; fluorescence ratio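 (tested at 10 µM compound in the well)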; 0.61% of 24,000 active; AID 576;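 active means fluorescence ratio above 2.44, which is 1 plus 3 SD of all ratios; inconclusive means signal too bright to measure linearly, ratio around 10 or more; inactive means fluorescence ratio below 2.44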;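 further: green fluorescence of cells measured with 488 nm excitation and 530 nm emission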
# VLA-4 allo ag: allosterically activates the human VLA-4 integrin; Jurkat cells, LDV-FITC binding, flow cytometry; activation, % at 10 µM (by protocol); 24,000 tested, under 10 active; AID 528;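 active means fluorescent ligand binding to cells raised by more than 40% of the manganese-induced maximum; inconclusive means compound's own fluorescence above 85% of the ligand control signal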;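 further: 0% = ligand binding without compound and 100% = manganese-stimulated maximal binding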
# FPR binder: human FPR ligand, with FPRL1 counter-screen; 0.74% of 24,000 active; P21462; AID 440; FPR-expressing cells, fluorescent ligand binding, flow cytometry; inhibition, % (test concentration not listed);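 further: 0% = buffer wells and 100% = receptor blocker peptide wells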
# FPRL1 binder: ligands of human FPRL1, also counter-screen for FPR ligands. inhibition, % (no concentration beside the values). 0.3% of 24,000 active. FPRL1-expressing cells, fluorescent ligand binding inhibition, flow cytometry. P25090. AID 441;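 further: 0% = buffer alone and 100% = receptor blocker peptide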
# The depositor's hits bear a star; ? = inconclusive; nt = no result given. Compounds with a hit are over-represented: about 1.4% of the library has one in this group of screens. Unless noted, no stated cut-off is given here; in the data, active means inhibition above about 30%; inconclusive means no clear call, values can overlap the other calls; inactive means below that.
SMILES,VLA-4 antagonist,Autofluor Jurkat,VLA-4 allo ag,FPR binder,FPRL1 binder
Cc1[nH]n2c(=O)c3c(nc2c1-c1cccc2ccccc12)CCC3,nt,nt,nt,48*,28
CCOc1ccccc1NC(=O)CSc1nccn1-c1ccccc1,28,0.97,-4,44*,37*
CC(C)c1cc(C(=O)Nc2cc(Cl)ccc2O)no1,?,3.8*,?,-19,-12
O=C(NC1CCCC1)C1CC1c1ccccc1 (centres undefined),-4,1.1,-4,26,46*
C=CCOC(=O)C(C#N)c1nc2ccccc2nc1N1CCN(Cc2ccccc2)CC1 (centres undefined),?,2.8*,?,-1,-6
O=C1C(=O)N(CCCn2ccnc2)C(c2cccnc2)/C1=C(/O)c1ccc(Cl)cc1 (centres undefined),nt,nt,nt,-3,5
CCCOc1ccccc1NC(=O)c1ccc(N)cc1,5,0.96,-2,3,-2
COc1ccc(C2OC(=O)CC2C(=O)NC2CCCCCC2)cc1OC (centres undefined),3,1,6,3,2
Cc1cc(/C=c2/sc3nc4ccccc4n3c2=O)c(C)n1-c1ccccn1,?,3.7*,?,-13,-19
O=C(NCc1ccccn1)C(C(=O)c1ccc(F)cc1)n1ccccc1=O (centres undefined),-4,1,-16,5,-12
COc1ccc(OC)c(C2C(C(=O)c3cccs3)=C(O)C(=O)N2c2cc(C)on2)c1 (centres undefined),nt,nt,nt,56*,0
CCOc1ccc(C2C(C(=O)c3cccs3)=C(O)C(=O)N2CCCn2ccnc2)cc1 (centres undefined),nt,nt,nt,30*,8
C=CCOc1ccc(/C(O)=C2/C(=O)C(=O)N(CCN3CCOCC3)C2c2ccc(C)cc2)cc1 (centres undefined),nt,nt,nt,-6,-6
CCCOc1ccc(C2C(C(=O)c3ccco3)=C(O)C(=O)N2CCN2CCOCC2)cc1OC (centres undefined),nt,nt,nt,20,-4
Cc1ccc(S(=O)(=O)Nc2nc3ccccc3nc2NCc2ccco2)cc1,?,4.8*,?,-3,2
CCOC(=O)N1CCC(Nc2nc3ccccc3n3nnnc23)CC1,?,8*,?,-12,-4
Cc1ccc(C)c(N2CCN(C(=O)C3CCN(S(=O)(=O)c4cccc5nsnc45)CC3)CC2)c1,12,1.2,0,-3,-5
CCOC(=O)c1c(C)c(C(=O)Nc2cc(F)ccc2F)c(C)n1C,?,1.3,?,4,3
CC(C)c1ccc(NC(=O)C(c2ccc3c(c2)OCO3)N2CCC3(CC2)OCCO3)cc1 (centres undefined),54*,1.1,-4,10,-8
CC1Cc2ccccc2N1C(=O)Cn1c(=O)oc2cc(S(=O)(=O)N3CCCCC3)ccc21 (centres undefined),?,5.1*,?,-8,-7
Cc1nn(-c2ccc(F)cc2)c2c1cc(C#N)c1nc3ccccc3n12,-2,1,-2,-1,-1
CCOc1cc2[nH]c(=O)n(CCCCC(=O)NC3CCCCCC3)c(=O)c2cc1OCC,66*,0.95,-10,0,8
CCOC(=O)CSc1nnc(CNC(=O)c2cc(OC)c(OC)c(OC)c2)n1C,15,0.99,1,2,-2
Cn1c(N)c(C(=O)NCc2ccccc2)sc1=S,?,4.1*,?,-11,-13
Cc1ccc(CNc2nc3ccccc3n3nnnc23)cc1,?,?,?,-24,4
SMILES,VLA-4 antagonist,Autofluor Jurkat,VLA-4 allo ag,FPR binder,FPRL1 binder
CCCCCOC(=O)C1=C(C)N(C)C(=O)NC1c1cc(Br)c(O)c(OC)c1 (centres undefined),-8,1.1,-7,-3,1
COc1ccc(NC(=O)C(c2ccc(C)cc2)N(C)C(=O)c2cnccn2)cc1 (centres undefined),-13,1,1,18,38*
C=CCSc1nc(N)c2c(C)c(C)sc2n1,-16,1.1,0,1,-5
COC(=O)c1ccc(/C(O)=C(\C#N)c2nc3ccccc3s2)cc1,?,2.7*,?,-5,-45
O=C(CN1CCOCC1)N1CCN(C(=O)CN2CCOCC2)CC1,-2,0.96,-5,1,-1
CC(C)COC(=O)C(C#N)c1nc2ccccc2nc1N1CCN(Cc2ccccc2)CC1 (centres undefined),?,1.9,?,2,-4
CCCCC[C@H](O)/C=C/[C@H]1C=CC(=O)[C@@H]1C/C=C\CCCC(=O)O,-58,1.2,42*,-3,0
N#CC1=C(SCC(=O)c2cc3ccccc3oc2=O)NC(=O)C(C#N)C12CCCC2 (centres undefined),68*,1.2,-36,-2,-2
O=C(Nc1ccc2c(c1)OCO2)C(c1ccc(Cl)cc1)N1CCC2(CC1)OCCO2 (centres undefined),7,1.1,-10,-17,-10
CC(C)c1cc(C(=O)Nc2cccc(Cl)c2)no1,7,1.1,0,-1,3
COc1ccc(/C(O)=C2/C(=O)C(=O)N(Cc3ccco3)C2c2cccs2)cc1 (centres undefined),nt,nt,nt,8,-6

# Source: PubChem BioAssay (NMMLSC)
